# Measured values from PubChem BioAssay AID1159580 (chemical genetic matrix, 2015).
# Values joined by “and” are separate entries in the source; they are usually repeats but may differ in a detail not shown here. Equal values may be shown once. Screen size: about 5,500 compounds; about 2,000 (36%) were called active. About 18% were inconclusive and are not listed. No stated cut-off is given here; in the data, active means normalized growth mostly below about 0.91 (no sharp cut-off); inconclusive means no clear call, values can overlap the other calls; inactive means mostly above about 0.92. The list shows a part of the results. More than one record can exist for a structure, and the calls need not agree.
# Experiment: chemical genetic growth profiling, strain panel (AID 1159580);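 further: tested at 20 µM; growth read once vehicle control cultures reached saturation at 30 °C; 1 = growth at the plate median or of vehicle wells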
# Settings: S. cerevisiae deletion strains, growth OD
# [1] = locus YCL061C, strain MRC1, stronger effect = lower value
# [2] = locus YHR030C, strain SLT2, stronger effect = lower value
# [3] = locus YJL187C, strain SWE1, stronger effect = lower value
smiles,measurement,setting,value
NCCOB(c1ccccc1)c1ccccc1,normalized growth,"locus YAL021C, strain ccr4, stronger effect = lower value",0.936 (inactive) and 0.969 (inactive)
same,normalized growth,"locus YAL026C, strain drs2, stronger effect = lower value",0.153 (active) and 0.218 (active)
same,normalized growth,"locus YAL030W, strain snc1, stronger effect = lower value",0.892 (active) and 0.987 (inactive)
same,normalized growth,"locus YBL061C, strain skt5, stronger effect = lower value",0.578 (active) and 0.786 (active)
same,normalized growth,"locus YBR009C, strain hhf1, stronger effect = lower value",0.758 (active) and 0.788 (active)
same,normalized growth,"locus YBR023C, strain chs3, stronger effect = lower value",0.925 (inactive) and 0.92 (inactive)
same,normalized growth,"locus YBR171W, strain sec66, stronger effect = lower value",0.968 (inactive) and 0.998 (inactive)
same,normalized growth,"locus YBR231C, strain swc5, stronger effect = lower value",1.03 (inactive) and 1 (inactive)
same,normalized growth,"locus YBR279W, strain paf1, stronger effect = lower value",0.46 (active) and 0.808 (active)
same,normalized growth,"locus YCL011C, strain gbp2, stronger effect = lower value",0.879 (active) and 0.913 (inactive)
same,normalized growth,"locus YCL016C, strain dcc1, stronger effect = lower value",1.01 (inactive) and 0.977 (inactive)
same,normalized growth,[1],0.827 (active) and 0.759 (active)
same,normalized growth,"locus YCL069W, strain vba3, stronger effect = lower value",0.437 (active) and 0.312 (active)
same,normalized growth,"locus YCR088W, strain abp1, stronger effect = lower value",0.604 (active) and 0.524 (active)
same,normalized growth,"locus YDL005C, strain med2, stronger effect = lower value",1 (inactive) and 1.03 (inactive)
same,normalized growth,"locus YDL040C, strain nat1, stronger effect = lower value",1.01 (inactive) and 1.02 (inactive)
same,normalized growth,"locus YDR001C, strain nth1, stronger effect = lower value",0.651 (active) and 0.789 (active)
same,normalized growth,"locus YDR069C, strain doa4, stronger effect = lower value",1.02 (inactive) and 1.01 (inactive)
same,normalized growth,"locus YDR137W, strain rgp1, stronger effect = lower value",0.997 (inactive) and 0.987 (inactive)
same,normalized growth,"locus YDR159W, strain sac3, stronger effect = lower value",1.03 (inactive) and 1.06 (inactive)
same,normalized growth,"locus YDR195W, strain ref2",1.11 (inactive) and 1.07 (inactive)
same,normalized growth,"locus YDR297W, strain sur2, stronger effect = lower value",1.01 (inactive) and 0.979 (inactive)
same,normalized growth,"locus YDR334W, strain swr1, stronger effect = lower value",0.472 (active) and 0.793 (active)
same,normalized growth,"locus YDR335W, strain msn5, stronger effect = lower value",1 (inactive) and 0.991 (inactive)
same,normalized growth,"locus YDR392W, strain spt3, stronger effect = lower value",0.423 (active) and 0.451 (active)
same,normalized growth,"locus YEL003W, strain gim4, stronger effect = lower value",1.02 (inactive) and 0.999 (inactive)
same,normalized growth,"locus YEL037C, strain rad23, stronger effect = lower value",1.01 (inactive)
same,normalized growth,"locus YEL061C, strain CIN8 (second series), stronger effect = lower value",1.01 (inactive)
same,normalized growth,"locus YER015W, strain faa2, stronger effect = lower value",0.528 (active) and 0.733 (active)
same,normalized growth,"locus YER016W, strain bim1, stronger effect = lower value",1.02 (inactive)
same,normalized growth,"locus YER111C, strain swi4, stronger effect = lower value",1.02 (inactive) and 1.01 (inactive)
same,normalized growth,"locus YER155C, strain BEM2 (second series), stronger effect = lower value",0.815 (active) and 0.926 (inactive)
same,normalized growth,"locus YFR010W, strain ubp6, stronger effect = lower value",0.351 (active) and 0.387 (active)
same,normalized growth,"locus YGL167C, strain pmr1, stronger effect = lower value",1.04 (inactive) and 1.05 (inactive)
same,normalized growth,"locus YGL173C, strain kem1, stronger effect = lower value",0.927 (inactive) and 0.93 (inactive)
same,normalized growth,"locus YGL227W, strain vid30, stronger effect = lower value",0.602 (active) and 0.427 (active)
same,normalized growth,"locus YGL240W, strain doc1, stronger effect = lower value",0.822 (active) and 0.865 (active)
same,normalized growth,"locus YGL253W, strain hxk2, stronger effect = lower value",0.468 (active) and 0.384 (active)
same,normalized growth,"locus YHR013C, strain ard1, stronger effect = lower value",0.432 (active) and 0.49 (active)
same,normalized growth,"locus YHR027C, strain rpn1, stronger effect = lower value",0.799 (active) and 0.766 (active)
same,normalized growth,[2],0.106 (active)
same,normalized growth,"locus YHR079C, strain IRE1, stronger effect = lower value",0.11 (active)
same,normalized growth,"locus YHR142W, strain chs7, stronger effect = lower value",0.882 (inactive) and 0.977 (inactive)
same,normalized growth,"locus YJL092W, strain hpr5, stronger effect = lower value",0.334 (active) and 0.399 (active)
same,normalized growth,"locus YJL095W, strain BCK1 (second series), stronger effect = lower value",0.887 (active) and 0.923 (inactive)
same,normalized growth,"locus YJL095W, strain BCK1, stronger effect = lower value",0.106 (active)
same,normalized growth,"locus YJL115W, strain asf1, stronger effect = lower value",0.85 (active) and 0.877 (active)
same,normalized growth,"locus YJL129C, strain trk1, stronger effect = lower value",0.965 (inactive) and 0.979 (inactive)
same,normalized growth,"locus YJL154C, strain vps35, stronger effect = lower value",0.454 (active) and 0.657 (active)
same,normalized growth,"locus YJL164C, strain tpk1, stronger effect = lower value",0.824 (active) and 0.786 (active)
same,normalized growth,"locus YJL166W, strain qcr8, stronger effect = lower value",0.841 (active) and 0.839 (active)
same,normalized growth,[3],0.798 (active)
same,normalized growth,"locus YJR066W, strain TOR1, stronger effect = lower value",0.00283 (active)
same,normalized growth,"locus YKL160W, strain elf1, stronger effect = lower value",0.717 (active) and 0.751 (active)
same,normalized growth,"locus YKR026C, strain gcn3, stronger effect = lower value",0.381 (active) and 0.353 (active)
same,normalized growth,"locus YKR091W, strain srl3, stronger effect = lower value",0.357 (active) and 0.316 (active)
same,normalized growth,"locus YLL001W, strain dnm1, stronger effect = lower value",0.995 (inactive) and 0.946 (inactive)
same,normalized growth,"locus YLL026W, stronger effect = lower value",0.836 (active) and 0.998 (inactive)
same,normalized growth,"locus YLL041C, strain sdh2, stronger effect = lower value",0.868 (active) and 0.944 (inactive)
same,normalized growth,"locus YLR027C, strain aat2, stronger effect = lower value",0.694 (active) and 0.939 (inactive)
same,normalized growth,"locus YLR113W, strain HOG1, stronger effect = lower value",0.141 (active)
same,normalized growth,"locus YLR221C, strain rsa3, stronger effect = lower value",0.372 (active) and 0.709 (active)
same,normalized growth,"locus YLR258W, strain gsy2, stronger effect = lower value",0.578 (active) and 0.778 (active)
same,normalized growth,"locus YLR262C, strain YPT6 (second series), stronger effect = lower value",0.923 (inactive) and 0.845 (active)
same,normalized growth,"locus YLR320W, strain mms22, stronger effect = lower value",0.973 (inactive) and 1 (inactive)
same,normalized growth,"locus YLR342W, strain FKS1, stronger effect = lower value",0.841 (active) and 0.823 (active)
same,normalized growth,"locus YLR357W, strain rsc2, stronger effect = lower value",0.629 (active)
same,normalized growth,"locus YLR370C, strain arc18, stronger effect = lower value",0.44 (active) and 0.485 (active)
same,normalized growth,"locus YLR384C, strain iki3, stronger effect = lower value",1.02 (inactive)
same,normalized growth,"locus YML120C, strain ndi1, stronger effect = lower value",0.961 (inactive) and 0.993 (inactive)
same,normalized growth,"locus YMR058W, strain fet3, stronger effect = lower value",0.167 (active) and 0.157 (active)
same,normalized growth,"locus YMR125W, strain sto1, stronger effect = lower value",0.759 (active) and 0.824 (active)
same,normalized growth,"locus YMR129W, stronger effect = lower value",0.507 (active) and 0.306 (active)
same,normalized growth,"locus YMR205C, strain PFK2, stronger effect = lower value",0.937 (inactive) and 0.943 (inactive)
same,normalized growth,"locus YMR231W, strain pep5, stronger effect = lower value",0.247 (active) and 0.309 (active)
same,normalized growth,"locus YNL071W, strain lat1, stronger effect = lower value",0.248 (active) and 0.315 (active)
same,normalized growth,"locus YNL183C, strain NPR1, stronger effect = lower value",0.000102 (active)
same,normalized growth,"locus YNL209W, strain ssb2, stronger effect = lower value",0.699 (active) and 0.694 (active)
same,normalized growth,"locus YNL248C, strain rpa49, stronger effect = lower value",0.693 (active) and 0.758 (active)
same,normalized growth,"locus YNL322C, strain KRE1 (second series), stronger effect = lower value",1.04 (inactive) and 1.03 (inactive)
same,normalized growth,"locus YNR049C, strain mso1, stronger effect = lower value",0.585 (active) and 0.756 (active)
same,normalized growth,"locus YOR001W, strain rrp6, stronger effect = lower value",0.947 (inactive) and 1 (inactive)
same,normalized growth,"locus YOR070C, strain gyp1, stronger effect = lower value",0.657 (active) and 0.767 (active)
same,normalized growth,"locus YOR080W, strain dia2, stronger effect = lower value",1.02 (inactive)
same,normalized growth,"locus YOR083W, strain WHI5, stronger effect = lower value",0.202 (active) and 0.184 (active)
same,normalized growth,"locus YOR106W, strain vam3, stronger effect = lower value",0.688 (active) and 0.741 (active)
same,normalized growth,"locus YOR231W, strain MKK1, stronger effect = lower value",0.0985 (active)
same,normalized growth,"locus YOR265W, strain rbl2, stronger effect = lower value",0.79 (active) and 0.861 (active)
same,normalized growth,"locus YOR270C, strain vph1, stronger effect = lower value",0.934 (inactive) and 0.992 (inactive)
same,normalized growth,"locus YOR290C, strain snf2, stronger effect = lower value",0.895 (inactive) and 0.926 (inactive)
same,normalized growth,"locus YPL051W, strain arl3, stronger effect = lower value",0.622 (active) and 0.599 (active)
same,normalized growth,"locus YPL078C, strain atp4, stronger effect = lower value",0.967 (inactive) and 0.972 (inactive)
same,normalized growth,"locus YPL106C, strain sse1, stronger effect = lower value",0.891 (inactive) and 0.792 (active)
same,normalized growth,"locus YPL240C, strain hsp82, stronger effect = lower value",1.02 (inactive) and 0.932 (inactive)
same,normalized growth,"locus YPL256C, strain CLN2, stronger effect = lower value",0.118 (active)
CC(=O)c1ccc(-c2ccc(Cl)c(Cl)c2)o1,normalized growth,"locus YAL013W, strain DEP1, stronger effect = lower value",0.803 (active)
same,normalized growth,"locus YBR229C, strain ROT2, stronger effect = lower value",0.825 (active)
same,normalized growth,[1],0.776 (active)
same,normalized growth,"locus YDL101C, strain DUN1, stronger effect = lower value",0.661 (active)
same,normalized growth,"locus YDL134C, strain PPH21, stronger effect = lower value",0.428 (active)
same,normalized growth,"locus YEL061C, strain CIN8, stronger effect = lower value",0.445 (active)
same,normalized growth,"locus YGR078C, strain PAC10, stronger effect = lower value",0.863 (active)
same,normalized growth,"locus YGR229C, strain SMI1, stronger effect = lower value",0.956 (inactive)
same,normalized growth,[2],0.0914 (active)
same,normalized growth,"locus YHR087W, strain rtc3, stronger effect = lower value",0.816 (active)
same,normalized growth,[3],0.807 (active)
same,normalized growth,"locus YJR043C, strain POL32, stronger effect = lower value",0.8 (active)
same,normalized growth,"locus YJR075W, strain HOC1, stronger effect = lower value",0.787 (active)
same,normalized growth,"locus YLR039C, strain RIC1, stronger effect = lower value",0.207 (active)
same,normalized growth,"locus YLR058C, strain SHM2 (second series), stronger effect = lower value",0.994 (inactive)
same,normalized growth,"locus YLR085C, strain ARP6, stronger effect = lower value",0.112 (active)
same,normalized growth,"locus YLR262C, strain YPT6, stronger effect = lower value",0.264 (active)
same,normalized growth,"locus YML094W, strain GIM5, stronger effect = lower value",0.633 (active)
same,normalized growth,"locus YMR219W, strain ESC1, stronger effect = lower value",0.877 (active)
same,normalized growth,"locus YMR263W, strain SAP30, stronger effect = lower value",0.629 (active)
same,normalized growth,"locus YNL128W, strain TEP1, stronger effect = lower value",0.82 (active)
same,normalized growth,"locus YNL153C, strain GIM3, stronger effect = lower value",0.838 (active)
same,normalized growth,"locus YNL298W, strain CLA4 (second series), stronger effect = lower value",0.373 (active)
same,normalized growth,"locus YNL322C, strain KRE1, stronger effect = lower value",0.99 (inactive)
same,normalized growth,"locus YNR030W, strain Alg12, stronger effect = lower value",0.483 (active)
same,normalized growth,"locus YOL006C, strain TOP1, stronger effect = lower value",0.15 (active)
same,normalized growth,"locus YPL055C, strain LGE1, stronger effect = lower value",0.747 (active)
same,normalized growth,"locus YPL241C, strain CIN2, stronger effect = lower value",0.365 (active)
same,normalized growth,"locus YPR135W, strain CTF4, stronger effect = lower value",0.213 (active)
